Here are results for nine compounds from PubChem BioAssay (Tox21).

A short description of assay [1]: Caspase-3/7 induction in CHO-K1 cells by small molecules, qHTS cell viability counter screen (AID 1346979). Note: nearly all actives have a fitted effect of over 35% in size. Note: potency is the fitted concentration of half-maximal effect. In outline: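 Multiplexed with Caspase-Glo 3/7 in CHO-K1 cells, this counter screen added CellTiter-Fluor after 16hr of compound exposure and recorded fluorescence 1hr later.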
In general terms: In qHTS, concentration-response curves come from the screen itself.

Assay [2] is described as follows: Caspase-3/7 induction in CHO-K1 cells by small molecules, qHTS assay (AID 1346980). Note: nearly all actives have a fitted effect of over 15% in size. In outline:
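Wild-type CHO-K1 cells exposed to compounds for 17hr at 37 C, 5% CO2. Caspase-3/7 activity then measured by Caspase-Glo 3/7 luminescence after 30min at room temperature.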

The target of assay [3] is Nuclear receptor subfamily 1 group I member 2 (Homo sapiens) (UniProt O75469). Nature of the assay: Human pregnane X receptor (PXR) small molecule agonists, qHTS assay (AID 1346982). Note: nearly all actives have a fitted effect of over 35% in size. Note: potency is the fitted concentration of half-maximal effect. In outline: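 Cells: HepG2 stably carrying PXR-Luc. Medium held 5% charcoal-stripped FBS. Compounds in DMSO added after 5 hr plating, incubated 24 hr, then luminescence quantified with ONE-Glo.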

The target in assay [4] is Acetylcholinesterase (Homo sapiens) (UniProt P22303). Nature of the assay: Acetylcholinesterase (AChE) small molecule antagonists: colormetric cell-based qHTS assay (AID 1347395; calls by dose curve; note: nearly all actives have a fitted effect of over 30% in size). In outline:
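In this cell-based qHTS, attached SH-SY5Y cells were treated with test chemicals for 30 min, after which acetylthiocholine hydrolysis was followed by DTNB colour development over 90 min at 37 C.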

For assay [5] the target is unchanged. Nature of the assay: Acetylcholinesterase (AChE) small molecule antagonists: enzyme-based qHTS assay (AID 1347397; calls by dose curve; note: nearly all actives have a fitted effect of over 55% in size). Conditions: Potency: AChE enzyme activity inhibition. In outline:
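Colorimetric DTNB read-out of thiocholine released from acetylthiocholine by recombinant human AChE (50 mU/mL as dispensed). Compounds were preincubated 30 min at RT before substrate/DTNB addition, with a 10 min RT reaction.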

Assay [6] has the same target. Nature of the assay: Acetylcholinesterase (AChE) small molecule antagonists: fluorescence cell-based qHTS assay (AID 1347398; calls by dose curve; note: nearly all actives have a fitted effect of over 50% in size; note: potency is the fitted concentration of half-maximal effect). Conditions: Potency: AChE activity. In outline: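 SH-SY5Y, 2,000 cells/well, attached overnight; cmpd 30 min 37 C; acetylthiocholine/Thiolite Green cocktail 40 min RT; fluorescence Ex/Em 490/520 nm.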
The target is the same in assay [7]. Nature of the assay: Acetylcholinesterase (AChE) small molecule antagonists: enzyme-based qHTS assay with human liver microsomes (AID 1347399; calls by dose curve; note: nearly all actives have a fitted effect of over 60% in size). Conditions: Potency: qHTS inhibition. In outline: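 Recombinant human AChE (50 mU/mL in the enzyme mix) and human liver microsomes (0.25 mg/mL final) were preincubated with compound and NADPH (0.25 mg/mL final) for 30 min at 37 C. Acetylthiocholine/DTNB was then added; thiocholine was read colorimetrically after 10 min at room temperature.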

Assay [8] addresses Cytochrome P450 2D6 (Homo sapiens) (UniProt P10635). Nature of the assay: Cytochrome P450 Family 2 Subfamily D Member 6 (CYP2D6) small molecule antagonists: luciferase reporter qHTS assay (AID 1671196). Note: nearly all actives have a fitted effect of over 50% in size. Note: potency is the fitted concentration of half-maximal effect. In outline:
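Enzyme and proluciferin substrate were first combined with test chemical for 10 min at room temperature. Adding NADPH regeneration solution started a 1 h reaction, stopped with luciferin detection reagent and read by luminescence 20 min later.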
A general note: Reporter assays use an easily measured gene product as a stand-in for the process of interest.

Assay [9] deals with Cytochrome P450 2C19 (Homo sapiens) (UniProt P33261). Nature of the assay: Cytochrome P450 Family 2 Subfamily C Member 19 (CYP2C19) small molecule antagonists: luciferase reporter qHTS assay (AID 1671197). Note: nearly all actives have a fitted effect of over 65% in size. Note: potency is the fitted concentration of half-maximal effect. In outline:
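First, compounds are pinned into enzyme-substrate mix and held 10 min at room temperature. Second, NADPH regeneration solution is added and plates incubate 1 h at 37C. Third, detection reagent is added and luminescence read after 20 min.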

Assay [10] concerns the target Cytochrome P450 2C9 (Homo sapiens) (UniProt P11712). Nature of the assay: Cytochrome P450 Family 2 Subfamily C Member 9 (CYP2C9) small molecule antagonists: luciferase reporter qHTS assay (AID 1671198). Note: nearly all actives have a fitted effect of over 50% in size. Note: potency is the fitted concentration of half-maximal effect. In outline: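 P450-Glo proluciferin substrate with CYP2C9 enzyme; 10 min RT preincubation, then NADPH regeneration 1 h at 37C; luciferin detection reagent 20 min RT, luminescence in relative luminescence units.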

Assay [11] concerns the target Cytochrome P450 1A2 (Homo sapiens) (UniProt P05177). Nature of the assay: Cytochrome P450 Family 1 Subfamily A Member 2 (CYP1A2) small molecule antagonists: luciferase reporter qHTS assay (AID 1671199). Note: nearly all actives have a fitted effect of over 50% in size. Note: potency is the fitted concentration of half-maximal effect. In outline: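 Compounds were incubated with CYP1A2 and a luminogenic proluciferin substrate for 10 min at room temperature before the reaction was started with NADPH regeneration solution. After 1 h, detection reagent was added and light output, proportional to CYP activity, was recorded.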

Assay [12] concerns the target Voltage-gated inwardly rectifying potassium channel KCNH2 (Homo sapiens) (UniProt Q12809). Nature of the assay: Human Ether-a-go-go-Related Gene (hERG) channel small molecule antagonists: fluorescence cell-based qHTS assay (AID 1671200). In outline: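 Cell line hERG-U2OS; dye FluxOR II, 1 h RT dark; Tl+ stimulus; ex 480/em 540 nm, read each second for 2 min.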
Assay [13] addresses Cytochrome P450 3A4 (Homo sapiens) (UniProt P08684). Nature of the assay: Cytochrome P450 Family 3 Subfamily A Member 4 (CYP3A4) small molecule antagonists: luciferase reporter qHTS assay (AID 1671201). Note: nearly all actives have a fitted effect of over 50% in size. Note: potency is the fitted concentration of half-maximal effect. In outline: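 Room-temperature assay throughout: 10 min compound–enzyme/substrate preincubation, 1 h reaction after NADPH regeneration solution, 20 min detection. Luciferin formed from proluciferin substrate is quantified by luminescence.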

Where “and” joins values, the source holds several entries; their conditions need not be identical. Equal entries are not always repeated. Values without a mark were called inactive. Inconclusive results are not listed. Calls of active or inactive are those of the source. Unless noted, calls come from the whole dose curve; as a rule, active = well fitted curve in the direction sought with a large enough effect in the repeat runs; inconclusive = weak or mixed curves; inactive = no such curve, though single readings can be large; an effect the other way counts as inactive or inconclusive.

Chain of Cytochrome P450 2D6 (Homo sapiens) (P10635 whole entry, looked up): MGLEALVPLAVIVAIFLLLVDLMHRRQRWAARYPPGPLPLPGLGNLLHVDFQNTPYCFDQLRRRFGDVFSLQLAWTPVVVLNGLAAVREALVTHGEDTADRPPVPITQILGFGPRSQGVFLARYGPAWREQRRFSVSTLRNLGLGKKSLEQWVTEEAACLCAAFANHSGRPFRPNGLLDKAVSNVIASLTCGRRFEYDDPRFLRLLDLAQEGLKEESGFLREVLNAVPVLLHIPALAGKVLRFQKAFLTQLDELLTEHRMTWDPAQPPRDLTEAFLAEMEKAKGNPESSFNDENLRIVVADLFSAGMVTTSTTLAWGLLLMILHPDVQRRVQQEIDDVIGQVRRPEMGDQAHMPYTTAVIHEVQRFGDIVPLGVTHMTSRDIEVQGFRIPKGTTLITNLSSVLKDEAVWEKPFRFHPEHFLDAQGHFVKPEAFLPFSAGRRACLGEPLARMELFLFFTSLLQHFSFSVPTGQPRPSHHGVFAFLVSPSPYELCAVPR
Chain of Cytochrome P450 3A4 (Homo sapiens) (P08684 whole entry, looked up): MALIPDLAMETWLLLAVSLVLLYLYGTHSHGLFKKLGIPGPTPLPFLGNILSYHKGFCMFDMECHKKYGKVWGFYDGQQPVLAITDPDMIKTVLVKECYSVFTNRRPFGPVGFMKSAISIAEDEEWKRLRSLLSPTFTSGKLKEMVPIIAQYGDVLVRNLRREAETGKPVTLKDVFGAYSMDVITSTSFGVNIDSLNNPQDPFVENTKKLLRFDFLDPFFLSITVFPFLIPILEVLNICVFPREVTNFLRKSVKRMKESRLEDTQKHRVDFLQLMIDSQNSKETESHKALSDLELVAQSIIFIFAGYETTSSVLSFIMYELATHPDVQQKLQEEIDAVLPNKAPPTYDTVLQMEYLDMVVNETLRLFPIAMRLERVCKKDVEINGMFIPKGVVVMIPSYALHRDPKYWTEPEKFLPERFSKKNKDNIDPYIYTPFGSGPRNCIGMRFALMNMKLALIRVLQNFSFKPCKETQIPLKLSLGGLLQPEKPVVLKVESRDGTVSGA
Chain of Cytochrome P450 2C9 (Homo sapiens) (P11712 whole entry, looked up): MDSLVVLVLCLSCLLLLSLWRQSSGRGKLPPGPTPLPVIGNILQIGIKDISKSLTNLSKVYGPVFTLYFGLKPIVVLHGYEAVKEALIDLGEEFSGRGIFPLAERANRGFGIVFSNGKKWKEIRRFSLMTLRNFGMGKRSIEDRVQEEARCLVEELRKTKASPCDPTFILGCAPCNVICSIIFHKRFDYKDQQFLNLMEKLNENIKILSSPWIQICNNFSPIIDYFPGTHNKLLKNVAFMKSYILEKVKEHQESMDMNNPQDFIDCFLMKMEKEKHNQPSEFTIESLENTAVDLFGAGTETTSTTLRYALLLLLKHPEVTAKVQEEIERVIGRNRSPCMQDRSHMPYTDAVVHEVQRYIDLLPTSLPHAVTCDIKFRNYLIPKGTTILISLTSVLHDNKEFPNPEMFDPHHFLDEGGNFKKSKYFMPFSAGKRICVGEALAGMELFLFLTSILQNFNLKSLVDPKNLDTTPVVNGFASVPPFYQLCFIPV
Chain of Acetylcholinesterase (Homo sapiens) (P22303 whole entry, looked up): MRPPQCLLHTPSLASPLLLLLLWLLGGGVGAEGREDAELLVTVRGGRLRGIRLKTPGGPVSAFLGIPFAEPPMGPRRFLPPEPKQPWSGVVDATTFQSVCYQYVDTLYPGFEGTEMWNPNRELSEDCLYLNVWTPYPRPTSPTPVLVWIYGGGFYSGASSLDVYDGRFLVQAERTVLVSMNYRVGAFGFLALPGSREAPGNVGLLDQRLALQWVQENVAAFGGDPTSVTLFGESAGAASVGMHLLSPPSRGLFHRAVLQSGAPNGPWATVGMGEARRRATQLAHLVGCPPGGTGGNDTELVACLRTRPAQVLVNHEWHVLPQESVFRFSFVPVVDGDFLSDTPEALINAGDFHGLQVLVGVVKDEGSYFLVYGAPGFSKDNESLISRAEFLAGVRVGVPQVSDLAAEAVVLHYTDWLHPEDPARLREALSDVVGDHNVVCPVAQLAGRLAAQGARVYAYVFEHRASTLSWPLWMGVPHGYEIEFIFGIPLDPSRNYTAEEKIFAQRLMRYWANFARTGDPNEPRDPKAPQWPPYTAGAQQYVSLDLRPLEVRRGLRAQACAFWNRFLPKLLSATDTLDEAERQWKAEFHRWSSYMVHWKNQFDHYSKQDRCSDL
Chain of Cytochrome P450 1A2 (Homo sapiens) (P05177 whole entry, looked up): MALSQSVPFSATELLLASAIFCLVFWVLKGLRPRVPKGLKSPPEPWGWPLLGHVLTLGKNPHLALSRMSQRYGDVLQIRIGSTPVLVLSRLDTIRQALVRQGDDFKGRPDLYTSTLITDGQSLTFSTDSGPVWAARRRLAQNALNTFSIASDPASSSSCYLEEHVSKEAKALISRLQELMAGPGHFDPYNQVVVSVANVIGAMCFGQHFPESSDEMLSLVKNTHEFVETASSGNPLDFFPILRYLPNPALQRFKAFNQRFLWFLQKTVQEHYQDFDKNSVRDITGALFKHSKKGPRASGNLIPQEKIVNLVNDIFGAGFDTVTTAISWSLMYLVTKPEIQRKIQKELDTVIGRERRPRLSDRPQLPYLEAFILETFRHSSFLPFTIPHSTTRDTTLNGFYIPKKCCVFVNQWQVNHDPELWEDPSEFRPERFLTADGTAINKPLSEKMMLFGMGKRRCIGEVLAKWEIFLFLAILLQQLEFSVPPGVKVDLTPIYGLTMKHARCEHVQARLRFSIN
Chain of Cytochrome P450 2C19 (Homo sapiens) (P33261 whole entry, looked up): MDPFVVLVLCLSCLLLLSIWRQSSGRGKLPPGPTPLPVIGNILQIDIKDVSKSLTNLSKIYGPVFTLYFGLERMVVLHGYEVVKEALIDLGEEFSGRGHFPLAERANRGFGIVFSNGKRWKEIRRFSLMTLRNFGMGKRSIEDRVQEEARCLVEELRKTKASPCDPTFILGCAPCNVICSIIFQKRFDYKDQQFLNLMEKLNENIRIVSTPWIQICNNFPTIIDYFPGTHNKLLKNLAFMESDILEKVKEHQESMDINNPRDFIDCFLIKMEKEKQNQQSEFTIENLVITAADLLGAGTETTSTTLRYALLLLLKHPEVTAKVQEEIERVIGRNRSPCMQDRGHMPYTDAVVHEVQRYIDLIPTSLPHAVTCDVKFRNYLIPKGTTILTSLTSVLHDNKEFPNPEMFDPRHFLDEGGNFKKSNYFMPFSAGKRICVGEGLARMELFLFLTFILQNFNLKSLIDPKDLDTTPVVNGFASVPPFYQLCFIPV
Chain of Nuclear receptor subfamily 1 group I member 2 (Homo sapiens) (O75469 whole entry, looked up): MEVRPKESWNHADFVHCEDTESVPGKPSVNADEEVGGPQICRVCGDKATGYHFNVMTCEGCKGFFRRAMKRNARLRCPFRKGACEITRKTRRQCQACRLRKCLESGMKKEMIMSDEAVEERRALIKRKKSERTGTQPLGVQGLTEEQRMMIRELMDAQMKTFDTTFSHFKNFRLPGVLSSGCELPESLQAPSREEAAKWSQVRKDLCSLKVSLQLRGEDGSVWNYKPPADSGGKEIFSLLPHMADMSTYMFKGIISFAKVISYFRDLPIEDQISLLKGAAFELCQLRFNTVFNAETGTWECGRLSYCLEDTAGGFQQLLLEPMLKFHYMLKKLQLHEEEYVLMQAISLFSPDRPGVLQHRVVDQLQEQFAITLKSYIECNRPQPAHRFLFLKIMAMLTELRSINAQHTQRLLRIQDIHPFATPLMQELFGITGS
Chain of Voltage-gated inwardly rectifying potassium channel KCNH2 (Homo sapiens) (Q12809 whole entry, looked up): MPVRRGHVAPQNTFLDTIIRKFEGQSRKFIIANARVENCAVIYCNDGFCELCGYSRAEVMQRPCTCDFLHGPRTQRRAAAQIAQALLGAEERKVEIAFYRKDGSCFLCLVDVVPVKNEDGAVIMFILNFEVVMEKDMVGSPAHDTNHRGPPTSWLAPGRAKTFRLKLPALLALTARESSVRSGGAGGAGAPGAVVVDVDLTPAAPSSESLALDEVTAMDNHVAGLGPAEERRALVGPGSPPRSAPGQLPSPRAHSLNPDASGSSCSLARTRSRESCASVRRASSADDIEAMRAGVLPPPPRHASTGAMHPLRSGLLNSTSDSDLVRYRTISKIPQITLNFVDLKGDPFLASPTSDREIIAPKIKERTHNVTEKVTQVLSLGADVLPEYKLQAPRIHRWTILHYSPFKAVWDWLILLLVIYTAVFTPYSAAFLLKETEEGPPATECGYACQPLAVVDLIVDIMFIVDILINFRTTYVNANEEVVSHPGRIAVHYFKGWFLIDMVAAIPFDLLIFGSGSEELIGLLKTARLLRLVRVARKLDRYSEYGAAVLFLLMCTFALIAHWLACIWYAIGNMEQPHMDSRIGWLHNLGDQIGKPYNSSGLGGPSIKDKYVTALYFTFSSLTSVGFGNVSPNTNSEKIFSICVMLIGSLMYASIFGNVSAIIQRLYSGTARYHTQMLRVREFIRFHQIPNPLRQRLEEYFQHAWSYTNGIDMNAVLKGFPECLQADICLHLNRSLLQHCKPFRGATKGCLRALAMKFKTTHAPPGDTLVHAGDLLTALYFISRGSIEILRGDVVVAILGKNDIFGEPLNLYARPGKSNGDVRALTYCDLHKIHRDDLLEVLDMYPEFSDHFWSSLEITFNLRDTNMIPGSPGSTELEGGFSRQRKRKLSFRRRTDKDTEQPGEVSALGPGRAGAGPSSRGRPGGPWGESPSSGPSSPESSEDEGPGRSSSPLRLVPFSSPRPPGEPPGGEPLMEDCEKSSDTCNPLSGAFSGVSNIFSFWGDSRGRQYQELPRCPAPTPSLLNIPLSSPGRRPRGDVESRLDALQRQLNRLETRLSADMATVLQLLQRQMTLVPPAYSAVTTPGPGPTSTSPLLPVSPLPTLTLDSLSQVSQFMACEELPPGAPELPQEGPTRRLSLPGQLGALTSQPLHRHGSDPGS

On to `c1ccc2c(c1)OCC(C1=NCCN1)O2` (stereo not given), for which the values for the Potency in [1], in [3] and in assay [8] were 23.7 µM (active), 11.9 µM (active) and 13.8 µM (active), respectively. Besides, the Potency result in assay [2], in [4], in [5], in assay [6], in assay [7] and in [9] was “inactive” each time. Also, the Potency entry in assay [10], in assay [11], in assay [12] and in [13] was “inactive” in each case.

Consider `CCCCOP(=O)(CCCC)OCCCC`, for which the Potency entry in assay [1], in assay [2], in [3], in [4], in assay [5] and in assay [7] was “inactive” in each case. Besides, the Potency result in assay [8] and in assay [12] was “inactive” throughout. Also, the Potency in assay [9] was 11.2 µM (active); in [10], 31.7 µM (active).

In the case of `O=C(O)c1cc[c]([Hg][Cl])cc1`, the Potency was 24.3 µM (active) in [1]; 21.7 µM (active) in assay [3]; 71 µM (active) in [6]; 12.6 µM (active) in assay [8]; 7.1 µM (active) in assay [9]; 4.48 µM (active) in [10]. Also, the results for the Potency in assay [11] and in assay [13] were 17.8 µM (active) and 8.94 µM (active), respectively. Moreover, the Potency entry in assay [2], in [4], in [5], in assay [7] and in [12] was “inactive” throughout.

As to `N#CNC#N`, the Potency result in assay [1], in assay [2], in assay [3], in [4], in [5] and in [6] was “inactive” each time. Also, the Potency entry in [7], in assay [8], in [9], in assay [10], in assay [12] and in [13] was “inactive” throughout.

Turning to `CC(C)N1C(=O)N(c2ccccc2)CSC1=NC(C)(C)C`, the Potency in [1] was 61.1 µM (active); in assay [3], 6.11 µM (active); in assay [9], 7.1 µM (active); in assay [10], 6.33 µM (active); in assay [13], 31.7 µM (active). Further, the Potency entry in [2], in [4], in [5], in [6] and in assay [7] was “inactive” throughout.

In the case of `COS(=O)(=O)c1ccc(C)cc1`, the Potency entry in [1], in assay [2], in assay [3], in [4], in assay [5] and in assay [7] was “inactive” throughout. The Potency entry in assay [8], in assay [9], in assay [10], in assay [11], in assay [12] and in [13] was “inactive” in each case.

As for `c1ccc(Nc2ccc3ccccc3c2)cc1`, the Potency in [1] is 54.5 µM (active); in [3] it was 30.5 µM (active) and 21.7 µM (active); in assay [9], 7.06 µM (active) and 5.64 µM (active); in assay [10] it was 35.4 µM (active) and 31.7 µM (active); in assay [11], 3.54 µM (active) and 3.56 µM (active); in [13], 22.3 µM (active) and 35.6 µM (active). Also, the Potency entry in assay [2], in assay [4], in assay [5], in [6], in assay [7] and in assay [12] was “inactive” throughout.

For the compound `CCc1cc(C)cc(CC)c1-c1c(OC(=O)C(C)(C)C)n2n(c1=O)CCOCC2`, the Potency was 27.3 µM (active) in assay [1] and 8.94 µM (active) in assay [13]. Moreover, the Potency result in [2], in assay [3], in assay [4], in assay [5], in assay [6] and in assay [7] was “inactive” throughout. Besides, the Potency result in [10], in [11] and in assay [12] was “inactive” in each case.

For `CCN`, the Potency result in assay [1], in assay [2], in assay [3], in assay [4], in assay [5] and in [6] was “inactive” in each case. The Potency entry in assay [7], in [8], in assay [9], in assay [10], in assay [12] and in [13] was “inactive” each time.
